# PubChem BioAssay (EPA / NIEHS)
# Calls of active or inactive are those of the source. How the source made its calls: active means hit-call score of the fitted dose curve at least 0.9, where 1 is the maximum; inactive means score below 0.9.
# Read-out: Urokinase-type plasminogen activator receptor (uPAR), PLAUR (gene 5329)
# Assay: BSK_BE3C_uPAR: BioMAP Diversity Plus: BE3C Assay for Urokinase-type plasminogen activator receptor (uPAR) Biomarker Activity (AID 2283039);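 on outcome: uPAR protein level measured by ELISA on the cells; cells exposed to compound for one day before measurement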
# Conditions: primary human bronchial epithelial cells; actives raise or lower the signal
# Outline: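 Primary human bronchial epithelial cells dosed for 24 h; uPAR quantified by ELISA with bidirectional fitting against DMSO. Overt cytotoxicity assessed in parallel cultures by SRB total-protein staining (0.1% SRB, 560 nm).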
Structure (SMILES),outcome,AC50
CC(C)(C)OOC(C)(C)CCC(C)(C)OOC(C)(C)C,inactive,–
c1ccc2c(c1)oc1ccccc12,inactive,–
Nc1ccc([N+](=O)[O-])cc1,inactive,–
Nc1ccc(Oc2ccc(N)cc2)cc1,inactive,–
COC(=O)c1ccccc1N,inactive,–
c1ccc2c(c1)-c1cccc3cccc-2c13,inactive,–
O=C(O)C1C2CCC(O2)C1C(=O)O (centres undefined),inactive,–
O=P(OCCCl)(OCCCl)OCCCl,inactive,–
CC(C)(OOC(C)(C)c1ccccc1)c1ccccc1,–,11.6 µM (active)
CC(C)N(Cc1ccccc1)C(=O)C(C)(C)C,inactive,–
CS(=O)(=O)NC(=O)c1cc(Oc2ccc(C(F)(F)F)cc2Cl)ccc1[N+](=O)[O-],inactive,–
[O-][Cl+]O,inactive,–
CCN(CC)CCO,inactive,–
O=C(Oc1ccc(Br)cc1)N1CCN2CCC1CC2,inactive,–
O=[N+]([O-])C(Br)(CO)CO,inactive,–
c1ccc(C2CO2)cc1 (centres undefined),inactive,–
c1ccc(N=Nc2ccccc2)cc1,inactive,–
Oc1ccc2ccc3cccc4ccc1c2c34,–,33 µM (active)
CCC[CH2][Sn]([Cl])([CH2]CCC)[CH2]CCC,–,0.148 µM (active)
COP(=S)(OC)SCN1C(=O)c2ccccc2C1=O,inactive,–
[Cl-].[Cl-].[Hg+2],–,31.5 µM (active)
CCN(CC)N=O,inactive,–
Nc1ccc(N=Nc2ccccc2)cc1,inactive,–
CCOC(=O)[C@]1(c2ccccc2)Oc2ccccc2[C@@H]1N,inactive,–
c1ccc(NNc2ccccc2)cc1,inactive,–
CCCCCOC(=O)c1ccccc1C(=O)OCCCCC,inactive,–
CCCCCCCCOC(=O)c1ccc(C(=O)OCCCCCCCC)c(C(=O)OCCCCCCCC)c1,inactive,–
O=[N+]([O-])c1ccc(Oc2ccc(Cl)cc2Cl)cc1,inactive,–

# Read-out: Interleukin-6 (IL6), IL6 (gene 3569)
# Assay: BSK_CASM3C_IL6: BioMAP Diversity Plus: CASM3C Assay for Interleukin-6 (IL6) Biomarker Activity for (AID 2283040)
# Conditions: primary human coronary artery smooth muscle cells; actives raise or lower the signal
Structure (SMILES),outcome,AC50
CC(C)(C)OOC(C)(C)CCC(C)(C)OOC(C)(C)C,inactive,–
c1ccc2c(c1)oc1ccccc12,inactive,–
Nc1ccc([N+](=O)[O-])cc1,inactive,–
Nc1ccc(Oc2ccc(N)cc2)cc1,inactive,–
COC(=O)c1ccccc1N,inactive,–
c1ccc2c(c1)-c1cccc3cccc-2c13,inactive,–
O=C(O)C1C2CCC(O2)C1C(=O)O (centres undefined),inactive,–
O=P(OCCCl)(OCCCl)OCCCl,inactive,–
CC(C)(OOC(C)(C)c1ccccc1)c1ccccc1,inactive,–
CC(C)N(Cc1ccccc1)C(=O)C(C)(C)C,inactive,–
CS(=O)(=O)NC(=O)c1cc(Oc2ccc(C(F)(F)F)cc2Cl)ccc1[N+](=O)[O-],inactive,–
[O-][Cl+]O,inactive,–
CCN(CC)CCO,inactive,–
O=C(Oc1ccc(Br)cc1)N1CCN2CCC1CC2,inactive,–
O=[N+]([O-])C(Br)(CO)CO,inactive,–
c1ccc(C2CO2)cc1 (centres undefined),inactive,–
c1ccc(N=Nc2ccccc2)cc1,inactive,–
Oc1ccc2ccc3cccc4ccc1c2c34,inactive,–
CCC[CH2][Sn]([Cl])([CH2]CCC)[CH2]CCC,–,1.5 µM (active)
COP(=S)(OC)SCN1C(=O)c2ccccc2C1=O,inactive,–
[Cl-].[Cl-].[Hg+2],–,31.9 µM (active)
CCN(CC)N=O,inactive,–
Nc1ccc(N=Nc2ccccc2)cc1,inactive,–
CCOC(=O)[C@]1(c2ccccc2)Oc2ccccc2[C@@H]1N,inactive,–
c1ccc(NNc2ccccc2)cc1,inactive,–
CCCCCOC(=O)c1ccccc1C(=O)OCCCCC,inactive,–
CCCCCCCCOC(=O)c1ccc(C(=O)OCCCCCCCC)c(C(=O)OCCCCCCCC)c1,inactive,–
O=[N+]([O-])c1ccc(Oc2ccc(Cl)cc2Cl)cc1,inactive,–

# Read-out: Tissue plasminogen activator (tPA), PLAT (gene 5327)
# Assay: BSK_BE3C_tPA: BioMAP Diversity Plus: BE3C Assay for Tissue plasminogen activator (tPA) Biomarker Activity (AID 2283041);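 on outcome: tPA level quantified by ELISA one day after compound addition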
# Conditions: primary human bronchial epithelial cells; actives raise or lower the signal
# Outline: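 Primary human bronchial epithelial cells in the BE3C system, exposed to compound for 24 h. tPA was quantified by ELISA; DMSO served as baseline, with gain or loss of signal fitted. Cytotoxicity checked in parallel cultures by SRB total-protein staining.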
Structure (SMILES),outcome,AC50
CC(C)(C)OOC(C)(C)CCC(C)(C)OOC(C)(C)C,inactive,–
c1ccc2c(c1)oc1ccccc12,inactive,–
Nc1ccc([N+](=O)[O-])cc1,inactive,–
Nc1ccc(Oc2ccc(N)cc2)cc1,inactive,–
COC(=O)c1ccccc1N,inactive,–
c1ccc2c(c1)-c1cccc3cccc-2c13,inactive,–
O=C(O)C1C2CCC(O2)C1C(=O)O (centres undefined),–,18.6 µM (active)
O=P(OCCCl)(OCCCl)OCCCl,inactive,–
CC(C)(OOC(C)(C)c1ccccc1)c1ccccc1,inactive,–
CC(C)N(Cc1ccccc1)C(=O)C(C)(C)C,inactive,–
CS(=O)(=O)NC(=O)c1cc(Oc2ccc(C(F)(F)F)cc2Cl)ccc1[N+](=O)[O-],inactive,–
[O-][Cl+]O,inactive,–
CCN(CC)CCO,inactive,–
O=C(Oc1ccc(Br)cc1)N1CCN2CCC1CC2,inactive,–
O=[N+]([O-])C(Br)(CO)CO,inactive,–
c1ccc(C2CO2)cc1 (centres undefined),inactive,–
c1ccc(N=Nc2ccccc2)cc1,inactive,–
Oc1ccc2ccc3cccc4ccc1c2c34,–,36.1 µM (active)
CCC[CH2][Sn]([Cl])([CH2]CCC)[CH2]CCC,–,0.227 µM (active)
COP(=S)(OC)SCN1C(=O)c2ccccc2C1=O,inactive,–
[Cl-].[Cl-].[Hg+2],–,31.8 µM (active)
CCN(CC)N=O,inactive,–
Nc1ccc(N=Nc2ccccc2)cc1,inactive,–
CCOC(=O)[C@]1(c2ccccc2)Oc2ccccc2[C@@H]1N,inactive,–
c1ccc(NNc2ccccc2)cc1,inactive,–
CCCCCOC(=O)c1ccccc1C(=O)OCCCCC,inactive,–
CCCCCCCCOC(=O)c1ccc(C(=O)OCCCCCCCC)c(C(=O)OCCCCCCCC)c1,inactive,–
O=[N+]([O-])c1ccc(Oc2ccc(Cl)cc2Cl)cc1,inactive,–
